Records with an inconclusive call do not appear. Active and inactive are the calls of the source. Calls follow the shape of the dose curve; as a rule, active = well fitted inhibition curve with a large enough effect; inconclusive = small, poorly fitted or top-dose-only effect; inactive = flat fitted curve, though single readings scatter.
Tests used:
Assay in all cases: qHTS profiling for inhibitors of Plasmodium falciparum proliferation (AID 504749); also: nearly all actives have a fitted effect of over 60% in size
AA1029 = details: P. falciparum in erythrocytes, SYBR Green DNA, 72 h; series mostly up to 12.8 µM
In short: (§1)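 SYBR Green fluorescence (ex 485 nm, em 535 nm) reports parasite DNA after 72 h compound exposure of infected red cells at 0.3% parasitemia, 2.5% hematocrit; signal normalized to 0.29 uM artemisinin and vehicle wells.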

C2A = details: P. falciparum in erythrocytes, SYBR Green DNA, 72 h; series mostly up to 12.8 µM
In short: as §1

CP211 = details: P. falciparum in erythrocytes, SYBR Green DNA, 72 h; series mostly up to 12.8 µM
In short: as §1

CP215 = details: P. falciparum in erythrocytes, SYBR Green DNA, 72 h; series mostly up to 28.7 µM
In short: as §1

CP217 = details: P. falciparum in erythrocytes, SYBR Green DNA, 72 h; series mostly up to 12.8 µM
In short: as §1

CP250 = details: P. falciparum in erythrocytes, SYBR Green DNA, 72 h; series mostly up to 12.8 µM
In short: as §1

CP252 = details: P. falciparum in erythrocytes, SYBR Green DNA, 72 h; series mostly up to 12.8 µM
In short: as §1

CP256 = details: P. falciparum in erythrocytes, SYBR Green DNA, 72 h; series mostly up to 12.8 µM
In short: as §1

CP260 = details: P. falciparum in erythrocytes, SYBR Green DNA, 72 h; series mostly up to 12.8 µM
In short: as §1

CP269 = details: P. falciparum in erythrocytes, SYBR Green DNA, 72 h; series mostly up to 12.8 µM
In short: as §1

CP315 = details: P. falciparum in erythrocytes, SYBR Green DNA, 72 h; series mostly up to 12.8 µM
In short: as §1

CP325 = details: P. falciparum in erythrocytes, SYBR Green DNA, 72 h; series mostly up to 12.8 µM
In short: as §1

CP329 = details: P. falciparum in erythrocytes, SYBR Green DNA, 72 h; series mostly up to 12.8 µM
In short: as §1

FAB9 = details: P. falciparum in erythrocytes, SYBR Green DNA, 72 h; series mostly up to 12.8 µM
In short: as §1

JCK = details: P. falciparum in erythrocytes, SYBR Green DNA, 72 h; series mostly up to 12.8 µM
In short: as §1

N140 = details: P. falciparum in erythrocytes, SYBR Green DNA, 72 h; series mostly up to 12.8 µM
In short: as §1

P93_24 = details: P. falciparum in erythrocytes, SYBR Green DNA, 72 h; series mostly up to 12.8 µM
In short: as §1

PC15 = details: P. falciparum in erythrocytes, SYBR Green DNA, 72 h; series mostly up to 12.8 µM
In short: as §1

SC27B = details: P. falciparum in erythrocytes, SYBR Green DNA, 72 h; series mostly up to 12.8 µM
In short: as §1

TAB165 = details: P. falciparum in erythrocytes, SYBR Green DNA, 72 h; series mostly up to 12.8 µM
In short: as §1

Measured: Potency

CN1CCCC[C@@H]1CCN1c2ccccc2Sc2ccc(S(C)=O)cc21 (stereo not given in full)
inactive: AA1029 | C2A | CP211 | CP215 | CP217 | CP250 | CP252 | CP256 | CP260 | CP269 | CP315 | CP325 | CP329 | FAB9 | JCK | N140 | P93_24 | PC15 | SC27B | TAB165

CN1[C@@H]2CC[C@H]1CC(OC(=O)[C@@H](O)c1ccccc1)C2 (stereo not given in full)
inactive: AA1029 | C2A | CP211 | CP215 | CP217 | CP250 | CP252 | CP256 | CP260 | CP269 | CP315 | CP325 | CP329 | FAB9 | JCK | N140 | P93_24 | PC15 | SC27B | TAB165

CC[C@@]12CCCN3CCc4c(n(c5ccccc45)C(=O)C1)[C@H]32
inactive: AA1029 | C2A | CP211 | CP215 | CP217 | CP250 | CP252 | CP256 | CP260 | CP269 | CP315 | CP325 | CP329 | FAB9 | JCK | N140 | P93_24 | PC15 | SC27B | TAB165
